# Measured values: the supplement of paper PMC12636033
# ± gives the standard deviation of the averaged measurements. The full ranking holds about 33,000 sequences; the median of “E-score (rank enrichment, -0.5 to 0.5)” is about -0.0075, and the highest 2% start at about 0.23. This is one part of a sample in which the highest values are shown more often than they occur.
# System: WT Max(13-93) synthetic (M65Nle)
# Assay: PBM 8-mer E-score (E-score (rank enrichment, -0.5 to 0.5)); higher = stronger preferential binding
# Procedure: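 Protein binding microarray (universal PBM chip covering all 10-mers in fixed probe flanks) with chemically synthesized human Max(13-93) bHLH-LZ analogs (not full-length Max) bearing noncanonical residues (hArg, Tha, Aib, Nle at 65) and aromatic Cys staples. Read-out per 8-mer (and its reverse complement): E-score (rank-based enrichment, -0.5 to 0.5) and Z-score of median probe intensity.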
row,Sequence,PBM 8-mer E-score
1,CATTCATC,0.048 ± 0.036
2,GTGCTGGA,-0.0429 ± 0.077
3,ATATATTA,0.256 ± 0.08
4,AATTATAC,0.1451 ± 0.00023
5,AAGTGGGA,0.212 ± 0.0035
6,CTACATAA,0.0655 ± 0.2
7,ACGCCCTC,0.0691 ± 0.11
8,ACGTGTTG,0.378 ± 0.067
9,ACATGTCG,0.14 ± 0.052
10,GTATTAAA,0.188 ± 0.077
11,GCTTTTCA,0.0385 ± 0.086
12,AACAGTTG,-0.0604 ± 0.064
13,AACATGCT,0.242 ± 0.035
14,ACGCATCC,0.00574 ± 0.012
15,CGTGTGCA,0.3 ± 0.047
16,GAATTATA,0.128 ± 0.074
17,CAAGCTCA,-0.35 ± 0.017
18,AAAAACGA,0.25 ± 0.03
19,ATCACATC,0.065 ± 0.073
20,AGGTCTTG,-0.116 ± 0.084
21,CTATGTGA,0.0181 ± 0.018
22,CGCCAACC,-0.101 ± 0.11
23,ATTCGGGA,-0.128 ± 0.12
24,CGCGTGTC,0.232 ± 0.011
25,ACGTAACT,-0.0612 ± 0.056

row,Sequence,PBM 8-mer E-score
1,ACGTGCCA,0.294 ± 0.025
2,ACAAACAG,-0.0244 ± 0.058
3,CTAGCGCC,-0.283 ± 0.024
4,AATGTGTG,0.267 ± 0.05
5,ACACACGG,-0.09 ± 0.023
6,GCCATACA,0.0396 ± 0.039
7,GTCATGTA,0.0154 ± 0.027
8,ATTTTGTA,0.237 ± 0.051
9,ACCCAATG,-0.141 ± 0.067
10,ACGCGCGG,0.118 ± 0.018
11,ACATGATC,0.241 ± 0.024
12,CAGTACAC,0.0197 ± 0.13
13,AATGCACT,0.143 ± 0.027
14,CAGGTGCG,-0.186 ± 0.068
15,AAACACAC,0.132 ± 0.011
16,CGATTTCC,-0.13 ± 0.008
17,CAGAACCA,-0.0491 ± 0.0095
18,AAAAGTAA,0.157 ± 0.0098
19,AGATAACC,0.0122 ± 0.027
20,GTTAAATA,0.257 ± 0.1
21,GATTAGAA,0.131 ± 0.017
22,AATGTAAA,0.278 ± 0.0039
23,CGATAACG,-0.0133 ± 0.18
24,AAAACACA,0.128 ± 0.02
25,CTGTATTA,0.138 ± 0.0022

row,Sequence,PBM 8-mer E-score
1,AACAGGTC,-0.0763 ± 0.049
2,ACATGATG,0.0731 ± 0.012
3,ACAAAATA,0.209 ± 0.054
4,ATTAATGC,0.0772 ± 0.086
5,GTGGTGCA,0.0246 ± 0.1
6,CTCGATAA,-0.0814 ± 0.087
7,ACCATTCA,0.233 ± 0.0053
8,TATCATGA,0.272 ± 0.0036
9,CGCGGACA,-0.102 ± 0.039
10,AAGCGGCC,-0.276 ± 0.054
11,ATGTTATA,0.235 ± 0.069
12,CATGTTGA,0.256 ± 0.1
13,ATTGCTTA,0.0363 ± 0.041
14,CTTAAGTC,0.0284 ± 0.017
15,AGGTGATA,-0.0245 ± 0.055
16,AACGAGAA,0.242 ± 0.073
17,CTGGTCCA,-0.128 ± 0.094
18,CAAAACGA,0.0654 ± 0.066
19,GGTTTAAC,0.0486 ± 0.048
20,TATGTCAA,0.287 ± 0.054
21,GCGCGCCC,0.00746 ± 0.051
22,CACATCCG,-0.176 ± 0.045
23,AGCATTAA,0.173 ± 0.078
24,CTTGCCCC,-0.0869 ± 0.1
25,AGACACAG,-0.0614 ± 0.0067

row,Sequence,PBM 8-mer E-score
1,CAAATTAC,0.177 ± 0.062
2,AACGCATC,0.0593 ± 0.014
3,GTAGGTAA,0.232 ± 0.042
4,ATTAACTC,0.16 ± 0.064
5,CGTAAAAA,0.107 ± 0.012
6,CCCGGTAA,-0.114 ± 0.034
7,GGCTACCC,-0.19 ± 0.032
8,ACAACGTC,-0.0474 ± 0.05
9,CCAAACTA,0.165 ± 0.012
10,TAGCTGGA,-0.111 ± 0.035
11,ATTTGTGC,0.0791 ± 0.13
12,GCAGACCA,-0.213 ± 0.1
13,CAAGTGGG,0.0824 ± 0.037
14,AGCATGTC,0.157 ± 0.0017
15,AGCGGAAA,-0.00668 ± 0.13
16,GAGAGCTA,0.1 ± 0.073
17,AACCATGA,0.145 ± 0.028
18,GCCCACCC,0.206 ± 0.017
19,CCAGCATA,0.0104 ± 0.015
20,ACGTTTTC,0.116 ± 0.034
21,ATGTTAAG,0.107 ± 0.028
22,ACGCTACT,-0.103 ± 0.057
23,CCTACTGA,0.0748 ± 0.039
24,TATAACAA,0.24 ± 0.026
25,GACTAAAA,-0.0397 ± 0.075

row,Sequence,PBM 8-mer E-score
1,ACAGCATC,0.0804 ± 0.099
2,GGCGCCAC,-0.0393 ± 0.073
3,GAAGTTCC,-0.122 ± 0.051
4,ACTGTGCA,-0.0882 ± 0.057
5,CTCATTAA,0.204 ± 0.07
6,GCCTTGCC,-0.201 ± 0.024
7,GGTATTTA,0.0645 ± 0.18
8,TATATAGA,0.104 ± 0.084
9,CCTCAAAA,0.192 ± 0.0034
10,CGTATTTA,0.285 ± 0.056
11,CTATTTTA,0.0787 ± 0.12
12,ACTAACCT,0.0869 ± 0.06
13,GATGAATC,-0.0452 ± 0.013
14,ATTTTATG,0.19 ± 0.12
15,AGATAATG,0.241 ± 0.012
16,CTATTAAA,0.173 ± 0.011
17,ACCATATA,0.248 ± 0.043
18,ATCATGAT,0.312 ± 0.0072
19,GCATGCGC,0.251 ± 0.056
20,CCGTCTAC,0.0424 ± 0.084
21,GAAGCCCA,-0.0819 ± 0.0058
22,AGAGGACA,-0.0937 ± 0.095
23,ATGATGAG,0.0781 ± 0.012
24,ATACATTC,0.285 ± 0.006
25,AAGTACAC,0.235 ± 0.075

row,Sequence,PBM 8-mer E-score
1,GACATGCA,0.144 ± 0.07
2,CCTAAACG,-0.145 ± 0.043
3,GATACCAA,-0.0524 ± 0.022
4,AATATAAA,0.26 ± 0.1
5,GAAGTAGA,0.0186 ± 0.0018
6,GTTTCCAA,0.0481 ± 0.061
7,ATAACGTC,0.136 ± 0.042
8,ATTAACAC,0.247 ± 0.019
9,AACGCGGC,-0.0617 ± 0.052
10,CCCCCATC,0.0485 ± 0.11
11,ATATTAAA,0.24 ± 0.03
12,CAAAGTAA,0.0802 ± 0.022
13,ACAATGAT,0.241 ± 0.024
14,CCATAACA,0.236 ± 0.036
15,ATCATGTA,0.169 ± 0.004
16,CTAAGTTA,-0.011 ± 0.089
17,ATTGCCTC,0.0622 ± 0.064
18,GTCGGAGA,-0.0989 ± 0.0099
19,CCGCACAA,-0.0967 ± 0.091
20,CTCGTGCA,0.134 ± 0.097
21,AAAAATAG,0.102 ± 0.059
22,CGCAGCCA,-0.117 ± 0.093
23,TCGGTTCA,-0.0182 ± 0.1
24,GCCGAAAA,0.0297 ± 0.015
25,CTTCTCCC,0.0392 ± 0.039

row,Sequence,PBM 8-mer E-score
1,TGTTTAAA,0.252 ± 0.09
2,ACCATGCG,0.243 ± 0.0064
3,ACATGGTC,0.319 ± 0.016
4,CGCACAGC,-0.171 ± 0.087
5,ATATATCA,0.19 ± 0.073
6,CCACGCGA,0.0546 ± 0.083
7,CTTTTCAC,0.241 ± 0.17
8,ACGTGTAA,0.35 ± 0.019
9,CGTGGCCA,0.131 ± 0.084
10,GCCGATAA,0.032 ± 0.051
11,ATGCGATG,0.054 ± 0.083
12,CTGAACGC,-0.243 ± 0.0048
13,ATGTGTAG,0.25 ± 0.041
14,GAACCAGC,-0.132 ± 0.07
15,AACGTTTA,0.146 ± 0.049
16,GATACTGA,-0.0332 ± 0.11
17,ATTAAATA,0.174 ± 0.085
18,TCGGTAGA,-0.128 ± 0.0077
19,GGCATCCA,-0.0611 ± 0.057
20,ACCTATTG,0.157 ± 0.01
21,CCTCAGGC,-0.057 ± 0.056
22,ATAAAGTG,0.188 ± 0.078
23,ATCATGAA,0.0859 ± 0.037
24,CGCGATGA,-0.0499 ± 0.057
25,ATGCTTTC,0.174 ± 0.051
